Source: PubChem (National Center for Advancing Translational Sciences (NCATS))
Most compounds without a hit are left out; they make up all but 19% or so of the library.
DT40 TDP1 no CPT: qHTS for Inhibitors of human tyrosyl-DNA phosphodiesterase 1 (TDP1): qHTS in cells in absence of CPT | Potency, µM (top dose mostly 46.2 µM), for inactives: top-dose activity change, negative = growth inhibition, actives largely listed as inhibitors | DT40 Tdp1-/- hTDP1 cells, no CPT, ATP luminescence, 48 h | AID 686978, 2013 | 15% of 420,000 active; further: potency means the concentration at half of the fitted maximal effect; nearly all actives have a fitted effect of over 55% in size
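DT40 Tdp1-/-;hTDP1 cells, no CPT (DMSO vehicle only), 400 cells/well; compounds pin-transferred; ≥48 hr, 37 °C; CellTiter-Glo 30 min RT dark, luminescence read.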
TDP1 cell CPT: growth inhibition of DT40 Tdp1-/-;hTDP1 cells with camptothecin (screen for TDP1 inhibitors); chicken DT40 Tdp1-/-;hTDP1 cells + 20 nM CPT, ATP luminescence, 48 h; Potency, µM (highest dose often 46.2 µM), for inactives: top-dose activity change, negative = growth inhibition, usual class: inhibitors; 12% of 420,000 active; AID 686979; further: potency means the concentration at half of the fitted maximal effect; nearly all actives have a fitted effect of over 55% in size
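Chicken DT40 Tdp1-/- cells stably complemented with human TDP1 were seeded at 400 cells/well in medium containing 20 nM camptothecin, exposed to pin-transferred compounds, and grown at 37 °C for at least 48 hr. Viability was read as ATP luminescence.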
IL-1B inflam inh: inhibitors of inflammasome signaling (IL-1 beta secretion). THP-1 LPS/ATP IL-1B secretion, AlphaLISA, 16 h; hits give low values. activity change, % at 57.5 µM. 4.7% of 360,000 active. AID 743279; in the data active means activity change below about -50%; inconclusive means mostly about -30% to -49%
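Secreted IL-1B measured by AlphaLISA bead assay after 16 h compound exposure of THP-1 cells; compounds (final up to 57.5 uM) added 1 h before LPS (250 ng/mL) and ATP (1.25 mM) stimulation; lower signal means less secretion.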
HT1080-NT tox: kills 2HG-producing HT-1080-NT fibrosarcoma cells; HT-1080-NT fibrosarcoma viability, CellTiter-Glo ATP luminescence, 48 h; 1.6% of 360,000 active; AID 686970; Potency, µM (highest dose often 46.1 µM), for inactives: at the highest dose activity, negative = less viability, actives largely listed as cytotoxic;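 further: NT is the 2HG producing partner of a matched IDH1 knockdown line; potency means the concentration at half of the fitted maximal effect; 0% = DMSO-treated cells and -100% = media-only wells without cells; nearly all actives have a fitted effect of over 55% in size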
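Viability by CellTiter-Glo luminescence after 48 h compound exposure at 37C of HT-1080-NT cells (750/well, RPMI, 5% FBS). % activity scaled between DMSO wells and medium-only wells, then curve-fitted and categorized by curve class.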
HT1080 IDH1KD tx: kills HT-1080 cells with IDH1 knockdown; AID 686971; Potency, µM (titrated, usually from 46.1 µM), for the others: at the highest dose activity, negative = toxicity, most hits filed as cytotoxic; 2% of 360,000 active; HT-1080 IDH1 knockdown viability, ATP luminescence, 48 h;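 further: potency means the concentration at half of the fitted maximal effect; 0% = DMSO wells and -100% = cell-free medium wells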
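% activity derives from luminescence (CellTiter-Glo), normalised to DMSO and no-cell wells. HT-1080-IDH1KD cells, 750/well, had 48 h compound exposure at 37 °C.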
* hit, by the source's call; ? = inconclusive; . = no result given; ! = a repeat was not active; [ ] = another dose, or the depositor's remark. Unless noted, the call rests on the fitted dose curve; in most records, active means well fitted curve in the direction sought with a large enough effect; inconclusive means small, poorly fitted or top-dose-only effect, or another doubt; inactive means no such curve, though single readings can be large; an effect the other way counts as inactive or inconclusive. Unless noted, on the % scale 0 is the no-effect control and ±100 the full control effect.

SMILES	DT40 TDP1 no CPT	TDP1 cell CPT	IL-1B inflam inh	HT1080-NT tox	HT1080 IDH1KD tx
CCCN(CC(=O)Nc1ccc(Cl)cc1Cl)C(=O)/C=C/c1ccco1	16µM*	?	-24	?	?
COc1ccc(CCNC(=O)c2c(C)oc3ncn(CC(C)C)c(=O)c23)cc1OC	?	-15%	.	.	.
CC(C)c1ccc(NC(=O)N2CCN(c3ccc(Cl)c(Cl)c3)CC2)cc1	0.92µM*	?	.	.	.
COC(=O)N1CCC[C@@]2(CCN(c3ncccn3)C2)C1	-6%	-1%	.	.	.
Cc1ccc(-c2cc(C(=O)NC3=NCCS3)c3ccccc3n2)cc1C	-28%	?	-9	?	-27%
CC(C)c1ccc(NC(=S)NCCc2c[nH]c3ccccc23)cc1	26µM*	?	-53*	-26%	?
Cc1c(C(=O)N(Cc2ccc(N(C)C)cc2)Cc2ccco2)oc2cc(Br)ccc12	9.2µM*	23µM*	.	.	.
Cc1cc(=O)n2[nH]c(N)c(N=Nc3ccccc3F)c2n1	16µM*	?	10	?	?
O=[N+]([O-])c1cc(-c2cnc3ccccc3n2)ccc1Oc1ccc(Cl)cc1	?	18µM*	31	-18%	-10%
CCn1c(=O)c2cc(C(=O)N(C)c3cc(C)ccc3OC)sc2c2ccccc21	?	?	-84*	-7%	-2%
CCC1=Nc2cc(C(=O)O)ccc2Sc2ccccc21	-9%	0%	19	0%	2%
Cc1cc(C)c(-c2csc(NC(=O)c3n[nH]c(=O)c4ccccc34)n2)c(C)c1	4.1µM*	9.2µM*	24	-27%	?
Cc1ccnc2cc(Cl)cc(Cl)c12	-3%	-15%	.	.	.
COc1cc2c(-c3ccccc3)c(C)oc2cc1/C=N/NC(N)=S	?	?	14	-15%	-13%
CCCCN(C)c1c(C)nc2ccc(C(=O)NCCCn3ccnc3)cn12	-17%	-22%	10	-14%	13%
Cc1nc2ccc(Br)cc2c2c1CC(CO)O2 (configuration not stated)	2%	-6%	15	-2%	-3%
COc1ccccc1Nc1cc2cc(Br)ccc2c(=O)[nH]1	5.2µM*	2.6µM*	79	-27%	?
O=S1(=O)CCO[C@H]2Cc3ccccc3[C@H]2N1Cc1ccccc1F	?	23µM*!	-20	0%	-14%
Cc1cccc(C)c1NC(=S)N/N=C/c1ccc(OCCC(C)C)cc1	7.3µM*	9.2µM*	?	-9%	-7%
O=[N+]([O-])c1ccc(N/N=C/c2ccc(O)c(O)c2O)c(S(=O)(=O)N2CCOCC2)c1	?	4.1µM*	5	-16%	-13%
COc1ccc(NC(=O)Cn2cc(C#N)c3ccccc32)cc1	8%	0%	11	-5%	?
CCCc1cc(=O)[nH]c(Nc2ccc(OC)c(Cl)c2)n1	?	?	23	-10%	-17%
COc1cc(C2C(C#N)=C(N)N(Nc3ccccc3)C3=C2C(=O)CC(C)(C)C3)ccc1OCc1cccc(F)c1 (configuration not stated)	?	?	-52*	?	?
O=C(c1sc2cc([N+](=O)[O-])ccc2c1Cl)N1CCCCC1	?	-2%	?	-2%	9%
CCOc1ccccc1N1CCN(C(=O)c2ccccc2)CC1	-21%	-12%	5	7%	8%
SMILES	DT40 TDP1 no CPT	TDP1 cell CPT	IL-1B inflam inh	HT1080-NT tox	HT1080 IDH1KD tx
COC(=O)c1ccc(NC(=O)CN2CCN(S(=O)(=O)c3cc(Cl)ccc3OC)CC2)cc1	16µM*	?	17	-13%	-12%
COc1ccc(C(=O)Nc2nc3n(n2)C(c2ccc(F)cc2)C=C(c2ccc(Cl)cc2)N3)cc1 (configuration not stated)	7.3µM*	15µM*	.	.	.
CCN1C(C(=O)c2ccccc2)=C(OC(=O)COc2ccccc2)c2ccccc2S1(=O)=O	16µM*	?	.	.	.
CC(C(=O)Nc1ccc(O)cc1)c1cccc(C(=O)c2ccccc2)c1 (configuration not stated)	21µM*	?	-51*	-9%	-23%
O=C(/C=C/c1ccccc1)NC(NC(=S)Nc1cccc(O)c1)C(Cl)(Cl)Cl (configuration not stated)	18µM*	?	-117*	?	?
O=C(CN1C(=O)C2(OCCO2)c2ccccc21)c1ccc(F)cc1	-3%	-10%	-5	7%	-8%
NS(=O)(=O)c1ccc(CCNC(=O)c2ccc(NS(=O)(=O)c3ccc4[nH]c(=O)[nH]c4c3)cc2)cc1	5%	0%	-15	-4%	-4%
CCOc1ccc(C(=O)Nc2ccc(-c3nc4ccccc4[nH]3)cc2)cc1[N+](=O)[O-]	18µM*	21µM*	2	?	?
CCC1CCCCN1C(=O)CSc1nc(-c2ccc(OC)c(OC)c2)cc(C(F)(F)F)n1 (configuration not stated)	23µM*	?	.	.	.
COc1cc(CNC2CCCCCCC2)cc(Cl)c1OCC(N)=O	-13%	-13%	0	-17%	-4%
O=C(Nc1ccccc1F)c1cnc(N2CCCCC2)c2ccccc12	23µM*	16µM*	.	.	.
S=C(N/N=C/c1ccc2ncccc2c1)Nc1ccccc1	21µM*	23µM*	-11	16%	11%
Cc1ccccc1C(=O)Nc1nc2n(n1)C(c1ccccc1)CC(=O)N2 (configuration not stated)	-4%	?	2	0%	1%
COc1ccc(C2c3ccc4ccccc4c3Oc3ncn(CCCN(C)C)c(=N)c32)cc1 (configuration not stated)	4.6µM*	12µM*	-95*	18µM*	?
O=C(c1ccc2c(c1)OCO2)N1CCN(CCN2C(=O)c3cccc4cccc(c34)C2=O)CC1	-29%	12%	20	?	12%
CC1(C)Cc2c(ccc3ccccc23)C2=C(C(=O)N3CCCC3)C(=O)C(=O)N21	8.2µM*	8.2µM*	71	4%	-16%
O=C(CCNC(=O)N1CC(=O)Nc2ccccc21)Nc1ccc(Cl)cc1	-1%	-18%	5	-8%	0%
CC(C)(C)c1cc(C2COC(=O)COCCOCC(=O)OCCOCCO2)cc(C(C)(C)C)c1O (configuration not stated)	?	-3%	0	-2%	-27%
O=C(NCc1ccccc1)C(c1ccccc1F)n1c(=O)c(-c2cc3ccccc3[nH]2)nc2ccccc21 (configuration not stated)	?	?	68	?	?
O=C1CC(NS(=O)(=O)c2ccccc2)CN1c1ccc2c(c1)OCCO2 (configuration not stated)	?	-6%	12	1%	10%
CC(C(=O)c1ccccc1)[n+]1cccc(Cl)c1 (configuration not stated)	?	3%	.	.	.
